Inconclusive results are not listed. Calls of active or inactive are those of the source. Unless noted, calls come from the whole dose curve; as a rule, active = well fitted curve in the direction sought with a large enough effect in the repeat runs; inconclusive = weak or mixed curves; inactive = no such curve, though single readings can be large; an effect the other way counts as inactive or inconclusive.
Assays:
[1] = qHTS assay to identify small molecule antagonists of the estrogen receptor alpha (ER-alpha) signaling pathway using the BG1 cell line in the presence of 0.1 nM 17-beta-estradiol - cell viability counter screen (AID 1259241); note: nearly all actives have a fitted effect of over 40% in size
Procedure, shortened: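 CellTiter-Fluor read (30 min, 37C) on ER-alpha/ERE-luc VM7Luc4E2 cells; 22 hr compound treatment; agonist 0.1 nM E2 final; same-well multiplex.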

[2] = qHTS assay to identify small molecule antagonists of the androgen receptor (AR) signaling pathway using the MDA cell line in the presence of 0.5 nM R1881 - cell viability counter screen (AID 1259242); note: nearly all actives have a fitted effect of over 45% in size
Procedure, shortened: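 MDA-kb2 cells (MMTV-luciferase, AR/GR responsive) were treated with compounds plus 0.5 nM R1881 (final) for 16 hr at 37C, 0% CO2. Viability was then read in the same wells as live-cell protease fluorescence (CellTiter-Fluor, 30 min).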

[3] = qHTS assay to identify small molecule HDAC inhibitors (AID 1259364); note: nearly all actives have a fitted effect of over 45% in size; note: potency is the fitted concentration of half-maximal effect; for activity change, negative = inhibition: top concentration of the series differs between compounds
Procedure, shortened: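 Wild-type HCT-116 cells, plated overnight at 37 C, exposed to compounds 2 hr at 37 C; luminogenic HDAC-Glo substrate then added 30 min at room temperature. Luminescence reports relative endogenous class I/II HDAC activity.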

[4] = qHTS assay to identify small molecule HDAC inhibitors - cell viability counter screen (AID 1259365); note: series mostly up to about 92 µM; nearly all actives have a fitted effect of over 50% in size
Procedure, shortened: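 To flag cytotoxic hits, 1,500 wild-type HCT-116 cells per well, plated the day before, receive test compounds for 2hr at 37 C before CellTiter-Glo reagent and a luminescence read.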

[5] = qHTS assay to identify small molecule agonists of the sonic hedgehog signaling (Shh) pathway - cell viability counter screen (AID 1259366); note: nearly all actives have a fitted effect of over 50% in size
Procedure, shortened: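 Fluorescence from CellTiter-Fluor reports live cells in this counter screen. NIH/3T3-derived Gli1-Luc reporter cells receive test compounds for 24hr at 37C; reagent goes in at 23hr.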

[6] = qHTS assay to identify small molecule antagonists of the sonic hedgehog signaling (Shh) pathway - cell viability counter screen (AID 1259367); note: nearly all actives have a fitted effect of over 55% in size
Procedure, shortened: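 Using CellTiter-Fluor, viability of Gli1-Luc reporter 3T3 cells is read by fluorescence in the wells used for the Shh luciferase assay. Treatment lasts 23 hr with conditioned medium, then reagent 1 hr at 37C.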

[7] = qHTS assay to identify small molecule agonists of the sonic hedgehog signaling (Shh) pathway (AID 1259368; calls by dose curve;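 note: NIH/3T3-derived 3T3Gli1-Luc cells carrying a stable Gli1-driven firefly luciferase reporter; series mostly up to about 92 µM; nearly all actives have a fitted effect of over 15% in size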)
Procedure, shortened: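 NIH/3T3-derived 3T3Gli1-Luc cells with stably integrated Gli1-driven firefly luciferase, 2,000 cells/well, compounds added after 4 hr. Incubated 24 hr at 37C, 5% CO2; luminescence read after 30 min with luciferase reagent at room temperature.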

[8] = qHTS assay to identify small molecule agonists of the androgen receptor (AR) signaling pathway in the presence of an antagonist - cell viability counter screen (AID 1259379);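 note: MDA-kb2 human breast cancer cells carrying an MMTV luciferase reporter; series mostly up to about 92 µM; nearly all actives have a fitted effect of over 25% in size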
Procedure, shortened: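 MDA-kb2 cells (MMTV-luciferase, AR/GR), 3,000/well, 5 h attachment, then 3.0 µM nilutamide (final) and compounds at 15 concentrations. Viability by CellTiter-Fluor fluorescence after 16 h at 37 °C, 0% CO2, in the reporter wells.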

[9] = qHTS assay to identify small molecule agonists of the estrogen receptor beta (ER-beta) signaling pathway - cell viability counter screen (AID 1259380); note: nearly all actives have a fitted effect of over 30% in size
Procedure, shortened: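 ER-beta-UAS-bla HEK293T cells in medium with 2% charcoal-stripped FBS, pre-incubated 6 hr, then treated 16 hr at 37C. Cytotoxicity read in the same wells by CellTiter-Glo luminescence after 30 min at room temperature.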

[10] = qHTS assay to identify small molecule antagonists of the estrogen receptor beta (ER-beta) signaling pathway - cell viability counter screen (AID 1259382);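 note: HEK293T cells carrying ER-beta-UAS-bla reporter stimulated with estradiol; series mostly up to about 92 µM; nearly all actives have a fitted effect of over 55% in size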
Procedure, shortened: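 ER-beta-UAS-bla HEK293T cells in 2% charcoal-stripped FBS medium, treated with compound plus 1 nM 17-beta-estradiol for 16 h at 37C. Viability read by CellTiter-Glo luminescence after 30 min at room temperature in the same wells.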

[11] = qHTS assay to identify small molecule agonists or antagonists of the thyroid stimulating hormone receptor (TSHR) signaling pathway - wild type cell line counter screen (AID 1259384; calls by dose curve)
Procedure, shortened: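 Counter screen in untransfected Hek293: compounds (15-point titration, triplicate) plus phosphodiesterase inhibitor Ro20-1724 added after 18 h plating; 30 min RT. Intracellular cAMP via competitive d2/cryptate immunoassay, 1 h incubation.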

[12] = molecular target: Estrogen receptor (Homo sapiens) (UniProt P03372); assay: qHTS assay to identify small molecule antagonists of the estrogen receptor alpha (ER-alpha) signaling pathway using the BG1 cell line in the presence of 0.1 nM 17-beta-estradiol (AID 1259244); note: nearly all actives have a fitted effect of over 50% in size
Procedure, shortened: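 VM7Luc4E2 cells (endogenous full-length ER-alpha, 4×ERE-luciferase), kept 5 days in phenol red-free, charcoal-stripped FBS medium; 4,000 cells/well. Compounds added with 0.1 nM (final) 17beta-estradiol, 22 hr at 37C; luminescence read with ONE-Glo after 30 min.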

[13] = qHTS assay to identify small molecule antagonists of the sonic hedgehog signaling (Shh) pathway (AID 1259369; calls by dose curve; note: nearly all actives have a fitted effect of over 45% in size)
Procedure, shortened: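 NIH/3T3-derived Gli1-Luc reporter cells plated 4 h, dosed with compound, then stimulated with conditioned medium for 24 h at 37 C. Firefly luciferase luminescence read after 30 min with detection reagent at room temperature.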

[14] = molecular target: Estrogen receptor (Homo sapiens) (UniProt P03372); assay: qHTS assay to identify small molecule agonists of the estrogen receptor alpha (ER-alpha) signaling pathway in the presence of an antagonist (AID 1259383; calls by dose curve; note: top concentration of the series differs between compounds; nearly all actives have a fitted effect of over 15% in size)
Procedure, shortened: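 VM7Luc4E2 cells express endogenous full-length ER-alpha with an ERE-luciferase reporter and were hormone-deprived for 5 days. Compounds at 15 concentrations were added with 10.0nM ICI-182,780 for 22hr at 37C. Luminescence was read with ONE-Glo.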

[15] = molecular target: Estrogen receptor beta (Homo sapiens) (UniProt Q92731); assay: qHTS assay to identify small molecule agonists of the estrogen receptor beta (ER-beta) signaling pathway (AID 1259377; active = well fitted activation curve with a large enough effect in the signal ratio in the repeat runs, not every such curve was filed as active; the % refers to the signal ratio; note: potency is the fitted concentration of half-maximal effect)
Procedure, shortened: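 Screening used GripTite ER-beta-UAS-bla cells held in 2% charcoal-stripped FBS medium. After overnight (16 hr) compound incubation at 37C, beta-lactamase activity was detected with a FRET substrate by fluorescence.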

[16] = molecular target: Estrogen receptor beta (Homo sapiens) (UniProt Q92731); assay: qHTS assay to identify small molecule antagonists of the estrogen receptor beta (ER-beta) signaling pathway (AID 1259378; active = well fitted inhibition curve with a large enough effect in the signal ratio in the repeat runs, not every such curve was filed as active; the % refers to the signal ratio)
Procedure, shortened: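 Antagonist mode: compounds added to beta-lactamase reporter HEK293T ER-beta-UAS cells stimulated with E2 (1nM final), 16 hr at 37C. LiveBLAzer B/G FRET substrate, 2 hours room temperature, fluorescence read-out.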

[17] = qHTS assay to identify small molecule phospholipidosis (PLD) inducers (AID 1259344; active = well fitted curve in the direction sought with a large enough effect; an effect the other way counts as inactive or inconclusive)
Procedure, shortened: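 Fluorescent phospholipid staining (LipidTOX Red) measured by automated microscopy in fixed HepG2 cells after 24 h treatment; nuclei counterstained with Hoechst 33342; amiodarone as reference inducer.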

[18] = molecular target: Androgen receptor (Homo sapiens) (UniProt P10275); assay: qHTS assay to identify small molecule agonists of the androgen receptor (AR) signaling pathway in the presence of an antagonist (AID 1259381; calls by dose curve; note: nearly all actives have a fitted effect of over 15% in size)
Procedure, shortened: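 MDA-kb2 cells carrying MMTV-luciferase (AR/GR responsive), 3,000 cells/well, co-treated with 3.0 uM nilutamide final. Compounds at 15 concentrations, 16 hr at 37C without CO2. Luciferase luminescence read after 30 min with ONE-Glo.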
% is set by controls: 0 for no effect and ±100 for the full control effect.

Sequence of Estrogen receptor (Homo sapiens) (P03372 whole entry, looked up): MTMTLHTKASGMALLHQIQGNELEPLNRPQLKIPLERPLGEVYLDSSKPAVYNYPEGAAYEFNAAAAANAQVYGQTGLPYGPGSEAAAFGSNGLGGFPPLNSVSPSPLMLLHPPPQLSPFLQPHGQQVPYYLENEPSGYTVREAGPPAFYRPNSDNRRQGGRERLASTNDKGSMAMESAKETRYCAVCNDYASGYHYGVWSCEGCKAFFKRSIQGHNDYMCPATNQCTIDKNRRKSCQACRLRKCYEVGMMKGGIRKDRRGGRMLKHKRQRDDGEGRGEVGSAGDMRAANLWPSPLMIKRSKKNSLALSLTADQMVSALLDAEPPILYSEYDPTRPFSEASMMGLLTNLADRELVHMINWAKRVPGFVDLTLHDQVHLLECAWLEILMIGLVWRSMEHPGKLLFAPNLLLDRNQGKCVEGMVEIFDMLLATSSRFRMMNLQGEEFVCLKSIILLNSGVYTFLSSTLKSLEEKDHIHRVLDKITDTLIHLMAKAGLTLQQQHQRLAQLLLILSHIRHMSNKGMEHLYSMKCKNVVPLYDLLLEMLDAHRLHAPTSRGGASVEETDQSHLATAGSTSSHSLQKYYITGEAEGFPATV
Sequence of Estrogen receptor beta (Homo sapiens) (Q92731 whole entry, looked up): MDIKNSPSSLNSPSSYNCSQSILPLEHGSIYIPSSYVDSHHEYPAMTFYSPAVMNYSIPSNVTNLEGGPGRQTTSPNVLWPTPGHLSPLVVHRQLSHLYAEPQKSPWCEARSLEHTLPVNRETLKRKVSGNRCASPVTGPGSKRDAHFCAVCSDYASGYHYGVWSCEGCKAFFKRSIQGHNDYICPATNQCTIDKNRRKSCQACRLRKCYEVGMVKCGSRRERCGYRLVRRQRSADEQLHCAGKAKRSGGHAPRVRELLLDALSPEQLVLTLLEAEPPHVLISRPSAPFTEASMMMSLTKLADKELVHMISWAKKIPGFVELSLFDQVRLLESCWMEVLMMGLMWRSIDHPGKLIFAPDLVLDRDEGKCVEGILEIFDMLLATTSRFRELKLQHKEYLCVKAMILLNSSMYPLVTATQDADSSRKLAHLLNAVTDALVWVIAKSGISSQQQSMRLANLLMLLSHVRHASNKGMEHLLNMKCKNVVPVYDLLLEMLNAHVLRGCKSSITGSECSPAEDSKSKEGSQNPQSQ
Sequence of Androgen receptor (Homo sapiens) (P10275 whole entry, looked up): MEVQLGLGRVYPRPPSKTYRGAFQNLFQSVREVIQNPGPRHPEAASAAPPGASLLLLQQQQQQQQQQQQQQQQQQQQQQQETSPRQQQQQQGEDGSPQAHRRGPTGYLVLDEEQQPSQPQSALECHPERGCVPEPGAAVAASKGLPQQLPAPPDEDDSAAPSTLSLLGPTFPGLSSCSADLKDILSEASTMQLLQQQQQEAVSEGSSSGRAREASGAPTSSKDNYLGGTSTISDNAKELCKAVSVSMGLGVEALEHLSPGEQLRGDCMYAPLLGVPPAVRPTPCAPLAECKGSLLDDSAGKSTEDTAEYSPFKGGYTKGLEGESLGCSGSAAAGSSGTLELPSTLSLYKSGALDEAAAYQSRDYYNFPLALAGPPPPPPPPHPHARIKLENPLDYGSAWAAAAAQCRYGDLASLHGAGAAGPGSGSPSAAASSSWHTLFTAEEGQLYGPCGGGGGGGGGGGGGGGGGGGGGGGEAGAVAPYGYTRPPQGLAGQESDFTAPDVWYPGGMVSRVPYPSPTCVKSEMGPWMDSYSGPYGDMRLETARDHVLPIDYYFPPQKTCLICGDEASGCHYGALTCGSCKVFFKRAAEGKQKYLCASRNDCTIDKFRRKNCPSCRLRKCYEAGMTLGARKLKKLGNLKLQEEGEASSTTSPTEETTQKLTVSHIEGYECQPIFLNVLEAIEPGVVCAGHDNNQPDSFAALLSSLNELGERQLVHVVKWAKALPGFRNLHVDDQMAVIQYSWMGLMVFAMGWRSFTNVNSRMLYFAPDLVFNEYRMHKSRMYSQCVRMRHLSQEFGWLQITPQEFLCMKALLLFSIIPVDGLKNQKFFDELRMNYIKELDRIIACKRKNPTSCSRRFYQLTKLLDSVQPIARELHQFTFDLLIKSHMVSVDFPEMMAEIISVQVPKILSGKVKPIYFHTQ

CN1COCN(Cc2cnc(Cl)s2)/C1=N\[N+](=O)[O-]
inactive: outcome [1] | Potency [2] | Potency [3] | outcome [4] | Potency [5] | Potency [6] | outcome [7] | Potency [8] | Potency [9] | Potency [10] | outcome [11]

CCN[C@@H](C)Cc1cccc(C(F)(F)F)c1
inactive: outcome [1] | Potency [2] | Potency [12] | Potency [3] | outcome [4] | Potency [6] | outcome [7] | Potency [13] | Potency [8] | Potency [9] | Potency [10] | Potency [14] | outcome [11]

COP(=O)(OC)O/C(C)=C/C(=O)N(C)C
inactive: outcome [1] | Potency [2] | Potency [12] | Potency [3] | outcome [4] | Potency [5] | Potency [6] | outcome [7] | Potency [13] | Potency [15] | outcome [16] | Potency [8] | Potency [9] | Potency [10] | Potency [14]

CCCCCCC(=O)CCCCCC/C=C/C[C@@H](O)[C@H](O)[C@@](N)(CO)C(=O)O
inactive: activity change, negative = cytotoxicity [1] 7.82% [at 19 µM] | viability change, negative = cytotoxic [2] 8.38% [at 19 µM] | Potency [17] | activity change, negative = inhibition [3] 6.81% [at 19 µM] | activity change, negative = cytotoxicity [4] -0.234% [at 19 µM] | viability change, negative = cytotoxic [6] -0.502% [at 19 µM] | activity change [7] -0.137% [at 18.9 µM] | activity change, negative = inhibition [13] 34.1% [at 19 µM] | activity change, negative = cytotoxicity [8] 2.63% [at 19 µM] | activity change, negative = cytotoxicity [9] -0.265% [at 19 µM] | activity change, negative = cytotoxicity [10] 5.36% [at 19 µM] | activation [14] -1.01% [at 19 µM] | cAMP activity change [11] 0.106% [at 18.9 µM]

OCC(Cl)CCl (configuration not stated)
inactive: outcome [1] | Potency [2] | Potency [3] | outcome [4] | Potency [5] | Potency [6] | outcome [7] | Potency [13] | Potency [15] | outcome [16] | Potency [8] | Potency [9] | Potency [10] | Potency [14]

NNC(N)=O
inactive: outcome [1] | Potency [2] | Potency [12] | Potency [3] | outcome [4] | Potency [5] | Potency [6] | outcome [7] | Potency [15] | outcome [16] | Potency [8] | Potency [9] | Potency [10] | Potency [14] | outcome [11]

CC(C)(C1CCC(O)CC1)C1CCC(O)CC1 (configuration not stated)
active: Potency [15] 21.7 µM
inactive: outcome [1] | Potency [2] | Potency [12] | Potency [3] | outcome [4] | Potency [6] | outcome [7] | Potency [13] | outcome [16] | Potency [8] | Potency [9] | Potency [10] | Potency [14]

O=CCCl
inactive: outcome [1] | Potency [2] | Potency [3] | outcome [4] | Potency [6] | outcome [7] | Potency [13] | outcome [16] | Potency [8] | Potency [10] | Potency [14]

O=P(O)(O)c1ccccc1
inactive: Potency [2] | Potency [3] | outcome [4] | Potency [5] | Potency [6] | outcome [7] | Potency [13] | Potency [8] | Potency [9] | Potency [10] | Potency [14]

NNCc1ccccc1
active: Potency [3] 11.1 µM
inactive: outcome [1] | Potency [2] | Potency [12] | outcome [4] | Potency [6] | outcome [7] | Potency [13] | Potency [8] | Potency [10] | outcome [11]

CCNP(=S)(OC)O/C(C)=C/C(=O)OC(C)C (configuration not stated)
inactive: Potency [2] | outcome [4] | Potency [5] | Potency [6] | outcome [7] | Potency [13] | Potency [15] | outcome [16] | Potency [8] | Potency [9] | Potency [10] | Potency [14]

Brc1c(Br)c(Br)c(Br)c(Br)c1Br
inactive: viability change, negative = cytotoxic [2] 7.8% [at 8.39 µM] | activity change, negative = inhibition [12] 3.5% [at 8.39 µM] | activity change, negative = inhibition [3] 4.51% [at 8.39 µM] | activity change, negative = cytotoxicity [4] 1.6% [at 8.39 µM] | viability change, negative = cytotoxic [5] 2.28% [at 8.39 µM] | viability change, negative = cytotoxic [6] 1.61% [at 8.39 µM] | activity change [7] -2.81% [at 8.39 µM] | activity change, negative = inhibition [13] -28% [at 8.39 µM] | activity change, negative = cytotoxicity [8] 0.311% [at 8.39 µM] | activity change, negative = cytotoxicity [9] -3.01% [at 8.39 µM] | activity change, negative = cytotoxicity [10] -0.381% [at 8.39 µM] | activation [14] -2.37% [at 8.39 µM] | cAMP activity change [11] 7.95% [at 8.39 µM]

N=C(N)[Se]
inactive: Potency [2] | Potency [12] | Potency [3] | outcome [4] | Potency [6] | outcome [7] | Potency [13] | outcome [16] | Potency [8] | Potency [10] | Potency [14]

C#CCOC(=O)/C=C(C)/C=C/CC(C)CCCC(C)C (configuration not stated)
inactive: outcome [1] | Potency [2] | Potency [12] | Potency [3] | outcome [4] | Potency [5] | Potency [6] | outcome [7] | Potency [13] | Potency [8] | Potency [9] | Potency [14] | outcome [11]

CCC(C)(C#N)N=NC(C)(C#N)CC (configuration not stated)
inactive: Potency [2] | Potency [12] | Potency [3] | outcome [4] | Potency [5] | Potency [6] | outcome [7] | Potency [13] | Potency [15] | outcome [16] | Potency [8] | Potency [9] | Potency [18] | Potency [10] | Potency [14] | outcome [11]

C=C1CC[C@@]2(O)[C@H]3Cc4ccc(O)c5c4[C@@]2(CCN3CC2CC2)[C@H]1O5
inactive: outcome [1] | Potency [17] | Potency [3] | outcome [4] | Potency [6] | outcome [7] | Potency [13] | Potency [15] | outcome [16] | Potency [8] | Potency [10] | outcome [11]

CS(=O)(=O)c1ccc(C(=O)C2C(=O)CCCC2=O)c(Cl)c1COCC(F)(F)F
inactive: outcome [1] | Potency [2] | Potency [3] | outcome [4] | Potency [5] | Potency [6] | outcome [7] | Potency [13] | Potency [8] | Potency [9] | Potency [10] | Potency [14] | outcome [11]

COC(=O)c1ccccc1CS(=O)(=O)NC(=O)Nc1nc(OC)cc(OC)n1
inactive: outcome [1] | Potency [2] | Potency [3] | outcome [4] | Potency [5] | Potency [6] | outcome [7] | Potency [15] | outcome [16] | Potency [8] | Potency [9] | Potency [10] | Potency [14] | outcome [11]
